For orientation: AC50 means the concentration at which the activity in the assay is half-maximal.

Calls of active or inactive are those of the source. The calls were made as follows: active = hit-call score of the fitted dose curve at least 0.9, where 1 is the maximum; inactive = score below 0.9.

Read-out in the assay: ABC Transporter (ABCB1), ABCB1 (gene 5243)
As to the kind of experiment: LTEA_HepaRG_ABCB1: Life Technologies and Expression Analysis (LTEA) Assay for ABC Transporter (ABCB1) using HepaRG (AID 2283460). Conditions: mRNA level, 48 h; actives raise or lower the signal. Here is the method: LTEA_HepaRG is a cell based, multiplexed-readout assay that uses HepaRG, a human liver cell line, with measurements taken at 48 hours after chemical dosing on a 96-well plate.LTEA_HepaRG_ABCB1 is one of 102 assay component(s) measured in the LTEA HepaRG cell culture assay. It is a marker of Steatosis/NR mediated transport.Data from the assay component LTEA_HepaRG_ABCB1 was analyzed into 1 endpoint. This assay endpoint, LTEA_HepaRG_ABCB1, was analyzed with bidirectional fitting relative to DMSO as the negative control and baseline of activity. Using a type of inducible reporter, measures of mRNA induction for gain or loss-of-signal activity can be used to understand regulation of transcription factor activity. To generalize the intended target to other relatable targets, this assay endpoint is annotated to the transporter intended target family, where the subfamily is ABC transporter.
A total of 1060 chemcials from the ToxCast library were tested in eight-point concentration-response experiments. Cell culture and cytotoxicity assays were conducted at Thermo Fisher Scientific's Custom Services facility (Madison, WI). A single lot of human HepaRG cells (Thermo Fisher Scientific, Frederick, MD) was used for the cell culture experiments. 96-well format collagen type I coated plates of human HepaRG cells were prepared using established methods. Briefly, cryopreserved HepaRG cells were thawed, plated at a density of approximately 100,000 cells/well in HepaRG Thaw, Plate, and General Purpose media (HPRG770, Thermo Fisher Scientific), and incubated for 48 hours. 0.5% DMSO was selected as vehicle control to balance the requisite need of DMSO in HepaRG cultures to maintain differentiation (for example, baseline metabolism, proportions of hepatocytes vs. cholangiocytes), while enabling further hepatic receptor pathway activation (for example, PXR and CAR) in response to chemical exposure. 48 hours after plating, the culture medium was replaced with HepaRG Serum-Free Incudtion Media. Cells were exposed to each test chemical in duplicate and maintained in CO2 incubators for another 48 hours. Chemical plates were thawed to room temperature and 200x concentrations of treatment groups were prepared. 8-point conentration-reponse curves were made with the highest exposure at 100 uM, followed by half-log dilutions, all in 0.5% DMSO. Each test plate contained variouse controls, induction positive controls (1mM phenobarbital), cytotoxicity positive controls ([…] aflatoxin B1), vehicle controls (0.5% DMSO), and total lysis controls (0.5% DMSO). Cell morphology images were taken using an Essen IncuCyte FLR automated microscope, with six 96-well plates imaged in about 24 minutes. Images were captured and exported and JPEG files. Spent culture media was transfered to black-well plates for the LDH assay, and remaining media was sorted at -80 C for later use. Cells were treated with RLT buffer and frozen until shipped for gene expression analysis. Total RNA was isolated from the cell suspension in 75 uL of Buffer RLT (Qiagen, Germantown, MD 20874) by Quintiles/Expression Analysis (Durham, NC) using a custom isolation procedure. Total RNA from each plate well was transferred to a preamplification plate. Fluidigm's 96.96 Dynamic ArrayTM (Fluidigm, Amsterdam, the Netherlands) technology was used for gene expression analyses by quantitative reverse transcription polymerase chain reaction (qRT-PCR, performed by Quintiles/Expression Analysis, Durham, NC)89. Standard TaqManTM Assays (Applied Biosystems/ThermoFisher Scientific, Foster City, CA) were used to assess the expression of 93 genes selected based on their selectivity and sensitivity to important hepatic receptors known to be modulated by environmental chemicals; importance in human hepatocyte functionality; and hepatotoxicity. […]
Turning to `COCC(=O)N(c1c(C)cccc1C)C(C)C(=O)OC` (stereo not given), the call was inactive.
With `CC1(C)C(C=C(Cl)Cl)C1C(=O)OC(C#N)c1cccc(Oc2ccccc2)c1` (stereo not given), the AC50 is 50 µM (active).
Turning to `O=c1n(Cl)c(=O)n(Cl)c(=O)n1Cl`, the call was inactive.
On to `CCCCC(O)(Cn1cncn1)c1ccc(Cl)cc1Cl` (stereo not given), for which the half-maximal activity concentration (AC50) was 11.8 µM (active).
Regarding `CC(C)NC(=O)N1CC(=O)N(c2cc(Cl)cc(Cl)c2)C1=O`, the concentration at half-maximal activity (AC50) is 3.58 µM (active).
`COP(=S)(OC)Oc1ccc([N+](=O)[O-])c(C)c1`: the outcome was inactive.
With `COCC(C)N(C(=O)CCl)c1c(C)csc1C` (stereo not given), the outcome was inactive.
As for `O=P(O)(O)CCCl`, the call was inactive.
`CCCCC(C#N)(Cn1cncn1)c1ccc(Cl)cc1` (stereo not given): the AC50 is 13.1 µM (active).
Same read-out and setting: for `CC(C)N1C(=O)N(c2ccccc2)CSC1=NC(C)(C)C` the value was 17.7 µM (active).
Consider `Clc1cccc(C(Cl)(Cl)Cl)n1`, for which the call was inactive.
On to `CCCCOCN(C(=O)CCl)c1c(CC)cccc1CC`, for which the AC50 was 83.7 µM (active).
For the molecule `OC(c1ccc(Cl)cc1)(c1ccc(Cl)cc1)C(Cl)(Cl)Cl`, the result was inactive.
`CCOc1cc(C(C)(C)C)ccc1C1COC(c2c(F)cccc2F)=N1` (stereo not given): the concentration at half-maximal activity (AC50) is 6.97 µM (active).
On to `CS(=O)(=O)c1ccc(C(=O)C2C(=O)CCCC2=O)c([N+](=O)[O-])c1`, for which the molecule was classed as inactive.
Still for that read-out and setting: with `Nc1c(Cl)c(Cl)nc(C(=O)O)c1Cl` the entry was “inactive”.
On the same count and under the same terms, for `CCOC(=O)C(C)OC(=O)c1cc(Oc2ccc(C(F)(F)F)cc2Cl)ccc1[N+](=O)[O-]` (stereo not given) the value was “inactive”; for `CS(=O)(=O)c1cc(C(F)(F)F)ccc1C(=O)c1cnoc1C1CC1`, “inactive”; for `COc1cc(Cl)c(OC)cc1Cl`, “inactive”.
As to `C=C(C)CN(CC)c1c([N+](=O)[O-])cc(C(F)(F)F)cc1[N+](=O)[O-]`, the molecule was classed as inactive.
On to `CNC(=O)Oc1cccc2ccccc12`, for which the molecule was classed as inactive.
Same read-out and setting: for `CNC(=O)N(C)c1nnc(C(C)(C)C)s1` the value was “inactive”.
Regarding `CC(C)(C)C(=O)C(Oc1ccc(Cl)cc1)n1cncn1` (stereo not given), the half-maximal activity concentration (AC50) is 7.7 µM (active).
As for `CC(C)Nc1nc(Cl)nc(NC(C)C)n1`, the AC50 was 19.8 µM (active).
Take `CC(C)C1(C)N=C(c2ncccc2C(=O)O)NC1=O` (stereo not given): the molecule was called inactive.
Take `CC1(C)CON(Cc2ccccc2Cl)C1=O`: the concentration at half-maximal activity (AC50) is 9.19 µM (active).
The same measure, in the same setting: with `COc1cc(OC)nc(NC(=O)NS(=O)(=O)c2ncccc2OCC(F)(F)F)n1` the figure was 31.3 µM (active).
Take `N#Cc1c(Cl)cccc1Cl`: the outcome was inactive.
`CC(C)=CC1C(C(=O)OCc2coc(Cc3ccccc3)c2)C1(C)C` (stereo not given): the AC50 was 29.3 µM (active).
As for `COC(=O)NC(=S)Nc1ccccc1NC(=S)NC(=O)OC`, the concentration at half-maximal activity (AC50) is 17.4 µM (active).
For the molecule `O=C(O)c1c(Cl)ccc2cc(Cl)cnc12`, the molecule was called inactive.
For the molecule `C=CCOC(=O)C(C)(C)OC(=O)c1cc(-n2c(=O)cc(C(F)(F)F)n(C)c2=O)ccc1Cl`, the molecule was classed as inactive.
On the same count and under the same terms, with `CCOP(=O)(OCC)Oc1nc(Cl)c(Cl)cc1Cl` the entry was “inactive”; with `N#Cc1c[nH]cc1-c1cccc2c1OC(F)(F)O2`, “inactive”.
Same read-out and setting: with `Nc1c(Cl)c(F)nc(OCC(=O)O)c1Cl` the entry was “inactive”; with `CC(C)N1C(=O)c2ccccc2NS1(=O)=O`, “inactive”.
The same measure, in the same setting: for `N#CN=C1SCCN1Cc1ccc(Cl)nc1` the value was “inactive”; for `Clc1nc(Cl)nc(Nc2ccccc2Cl)n1`, “inactive”.
Turning to `CCNP(=S)(OC)O/C(C)=C/C(=O)OC(C)C` (stereo not given), the AC50 was 13 µM (active).
On to `Cc1ccc(N=CN(C)C=Nc2ccc(C)cc2C)c(C)c1`, for which the result was inactive.

The record behind these values is PubChem BioAssay (EPA / NIEHS).
